VDR inhibitor – inhibitors of human vitamin D receptor | P11473 | Potency, µM, actives largely listed as inhibitors | 0.93% of 400,000 active | AID 504847 | VDR-SRC2-3 peptide fluorescence polarization, 2 h
Target sequence (P11473 whole entry, looked up): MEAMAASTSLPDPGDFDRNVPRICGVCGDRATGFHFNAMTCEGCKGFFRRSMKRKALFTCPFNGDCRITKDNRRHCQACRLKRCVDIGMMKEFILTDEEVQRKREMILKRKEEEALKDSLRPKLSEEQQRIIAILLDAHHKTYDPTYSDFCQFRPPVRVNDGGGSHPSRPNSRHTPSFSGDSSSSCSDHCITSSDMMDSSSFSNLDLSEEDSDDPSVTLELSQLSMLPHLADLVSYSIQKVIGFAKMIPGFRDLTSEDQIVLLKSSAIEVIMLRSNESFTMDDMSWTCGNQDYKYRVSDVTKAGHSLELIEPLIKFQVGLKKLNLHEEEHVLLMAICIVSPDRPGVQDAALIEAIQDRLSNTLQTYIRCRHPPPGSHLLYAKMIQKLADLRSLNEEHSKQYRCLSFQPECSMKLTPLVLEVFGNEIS
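VDR–SRC2-3 interaction, FP format. Cmpds 23 nl via pintool, brief spin, 2 h ambient incubation.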
ALOX12 inh – ALOX12 (human) lipoxygenase inhibition; P18054; purified 12hLO, xylenol orange hydroperoxide absorbance; Potency, µM (series often up to 108 µM), hits mostly inhibitors; 1.1% of 580,000 active
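Purified human 12hLO at 150 nM in 25 mM Hepes, 0.01% Triton X-100, pH 7.0, preincubated 15 min at room temperature with compound. Reaction started with 40 uM arachidonic acid, 30 min at room temperature. Hydroperoxide measured by Fe-xylenol orange, 573/405 nm absorbance ratio.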
Sfp inh – Sfp phosphopantetheinyl transferase inhibition | AID 1490 | 3.5% of 310,000 active | Biochemical Sfp PPTase activity, qHTS | Potency, µM, hits mostly inhibitors;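 also: the enzyme is Sfp with the accession as filed and its product quenches rhodamine fluorescence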
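Fluorescence-quenching assay: 15 nM Sfp-PPTase preincubated 15 min at room temperature with compound, then 5 uM rhodamine-CoA and 12.5 uM BHQ-2-labelled YbbR peptide added. Fluorescence (ex 525/em 598 nm) read at start and after 30 min; difference gives rate.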
PLK1 PBD inh – blocks phosphopeptide binding to human PLK1 polo-box domain; P53350; Plk1 PBD binding of FITC phosphopeptide, fluorescence polarization; Potency, µM, actives largely listed as inhibitors; 2.8% of 360,000 active; AID 720504; also: series mostly up to about 57 µM; nearly all actives have a fitted effect of over 65% in size
A number is an active result; [ ] = another dose, or the depositor's remark. This is a sample that favours compounds with a hit; in the whole collection about 4.2% have one here. Calls follow the shape of the dose curve; as a rule, active = well fitted curve in the direction sought with a large enough effect; inconclusive = small, poorly fitted or top-dose-only effect, or another doubt; inactive = no such curve, though single readings can be large; an effect the other way counts as inactive or inconclusive.

How did Clc1cnc(N/N=C/c2cccs2)c(Cl)c1 do in these assays?
VDR inhibitor: inactive; ALOX12 inh: inactive; Sfp inh: inactive; PLK1 PBD inh: inactive

How did O=C(O)CC1S/C(=N/N=C/c2ccc(-c3ccc(Cl)cc3[N+](=O)[O-])o2)NC1=O (centres undefined) do in these assays?
VDR inhibitor: inconclusive; ALOX12 inh: inactive; Sfp inh: 40µM; PLK1 PBD inh: 17µM

How did COc1ccc(CN2Cc3[nH]cnc3C[C@H]2c2nc(-c3cnccn3)no2)cc1 do in these assays?
ALOX12 inh: inactive

How did CC(C)c1onc(C(=O)Nc2sc3c(c2C#N)CCC3)c1[N+](=O)[O-] do in these assays?
VDR inhibitor: inactive; ALOX12 inh: inconclusive; Sfp inh: 56.2µM; PLK1 PBD inh: inconclusive

Results for COc1ccc(NC(=O)CN2CCCc3nc(C4CC4)ncc3C2=O)cn1 ?
ALOX12 inh: inactive

Results for Cn1c(-c2ccc(Br)o2)nc2ccccc21 ?
VDR inhibitor: inactive; ALOX12 inh: inactive; Sfp inh: 40µM; PLK1 PBD inh: inactive

How did C/C(=N\NC(=O)c1cc2c(s1)CCC(C)C2)c1ccc[nH]1 (centres undefined) do in these assays?
VDR inhibitor: inactive; ALOX12 inh: inactive; PLK1 PBD inh: inactive

How did Cc1noc(C)c1C(=O)N1CCN(c2ccc(C=O)cc2)C(=O)C1 do in these assays?
ALOX12 inh: inactive[6.33 µM]

What do the screens show for `CC(=O)NC1(C)CCN(Cc2cnc(-c3cccc(C(F)(F)F)c3)s2)CC1`?
ALOX12 inh: 28µM

How did O=C(CCCN1C(=O)c2ccccc2C1=O)Nc1nccs1 do in these assays?
VDR inhibitor: inactive; ALOX12 inh: inactive; Sfp inh: inactive; PLK1 PBD inh: inactive

What do the screens show for `CN(C)CCCC(=O)c1ccc2c(c1)OCO2`?
VDR inhibitor: inactive; ALOX12 inh: inactive; Sfp inh: inactive; PLK1 PBD inh: inactive

How did COc1ccccc1-c1cccc(C(=O)NC(C)Cc2cc(C)[nH]n2)c1 (centres undefined) do in these assays?
ALOX12 inh: inactive

What do the screens show for `CC[C@@H]1C=C(C(=O)O)[C@H](c2ccc(Cl)c(Cl)c2)N1S(=O)(=O)c1ccc(C)cc1`?
VDR inhibitor: inactive; ALOX12 inh: inconclusive; PLK1 PBD inh: inactive

Results for O=C(NC1CCCC1)C(c1ccccc1)n1c(Cc2cc(F)cc(F)c2)nc2ccccc21 (centres undefined) ?
ALOX12 inh: inactive; PLK1 PBD inh: inactive

Results for O=C1C(c2ccccc2)SC(=Nc2ccccc2)N1S(=O)(=O)c1ccccc1 (centres undefined) ?
VDR inhibitor: 89µM; ALOX12 inh: inconclusive; Sfp inh: 13µM; PLK1 PBD inh: 17µM

How did Cc1cc(OCC(=O)Nc2ccncc2)cc(C)c1Br do in these assays?
VDR inhibitor: inactive; ALOX12 inh: inactive; Sfp inh: inactive; PLK1 PBD inh: inactive

How did O=C(Nc1sc2c(c1C(=O)c1ccccc1)CCCC2)c1cccnc1 do in these assays?
VDR inhibitor: inconclusive; ALOX12 inh: inactive; Sfp inh: inactive; PLK1 PBD inh: inactive

Results for CCS(=O)(=O)N1CCC(C(=O)Oc2ccc(Cl)cc2)CC1 ?
VDR inhibitor: inactive; ALOX12 inh: inactive; Sfp inh: inactive; PLK1 PBD inh: 26.7µM

What do the screens show for `COc1ccccc1-c1cc(C(=O)O)c2cccc(C)c2n1`?
ALOX12 inh: 10µM

What do the screens show for `CC1Cc2ccccc2N1C(=O)CSc1ccccc1` (centres undefined)?
VDR inhibitor: inactive; ALOX12 inh: inactive; Sfp inh: inactive; PLK1 PBD inh: inactive

What do the screens show for `O=C(Nc1nc2n(n1)C(c1ccccc1)C=C(c1ccccc1)N2)c1ccco1` (centres undefined)?
VDR inhibitor: inactive; ALOX12 inh: inconclusive; Sfp inh: 56µM; PLK1 PBD inh: inactive

How did O=[N+]([O-])c1ccc(/C=N/Nc2ccc(S(=O)(=O)Nc3ccccc3)cc2[N+](=O)[O-])o1 do in these assays?
ALOX12 inh: inactive

What do the screens show for `Cc1nn(Cc2n[nH]c(=S)n2Cc2ccccc2)c(C)c1Cl`?
VDR inhibitor: inactive; ALOX12 inh: 45µM; Sfp inh: inactive; PLK1 PBD inh: inactive

Results for CCCCCC(=O)N1C[C@@H](O)[C@H](n2cc(COC(=O)c3ccccc3)nn2)C[C@@H]1c1ccc(C)cc1 ?
ALOX12 inh: inconclusive; PLK1 PBD inh: inactive

What do the screens show for `CCOc1ccccc1NC(=O)CSc1nnc2ccc(-c3ccccn3)nn12`?
VDR inhibitor: inactive; ALOX12 inh: inactive; PLK1 PBD inh: inactive

How did O=C(O)C1CCCN1 (centres undefined) do in these assays?
VDR inhibitor: inactive; Sfp inh: inconclusive

Results for Cc1cccc(-c2c3c(=O)n(C)c(=O)n(C)c3cn2-c2ccccc2O)c1 ?
VDR inhibitor: inactive; ALOX12 inh: inactive; Sfp inh: 50.1µM; PLK1 PBD inh: inactive

Results for O=C1CC(NC(=O)C(F)(F)F)=NN1c1ccccc1 ?
VDR inhibitor: inactive; ALOX12 inh: inactive; Sfp inh: inactive; PLK1 PBD inh: inactive

What do the screens show for `Cc1ccc(NC(=S)NNC(=O)Nc2ccccc2)cc1`?
VDR inhibitor: inactive; ALOX12 inh: inconclusive; Sfp inh: inconclusive; PLK1 PBD inh: inactive

How did CSCC[C@H](NC(=O)[C@H](Cc1ccccc1)NC[C@@H](NC[C@@H](N)CS)C(C)C)C(=O)O do in these assays?
VDR inhibitor: 35µM; ALOX12 inh: inactive; Sfp inh: inactive

What do the screens show for `COc1cccc(C(=O)NC(=S)Nc2ccc(N(C)C)cc2)c1`?
VDR inhibitor: inactive; ALOX12 inh: 44.7µM; Sfp inh: inconclusive; PLK1 PBD inh: inactive

What do the screens show for `CCOc1ccc(C(=O)CCC(=O)NCC(=O)OCc2ccccc2)cc1OCC`?
VDR inhibitor: inactive; ALOX12 inh: inactive; Sfp inh: inactive; PLK1 PBD inh: inactive

What do the screens show for `COc1ccc(OC)c(CCNC(=O)c2ccc3c(=O)[nH]c4c(C(=O)NC(C)C)sc(=S)n4c3c2)c1`?
VDR inhibitor: inactive; ALOX12 inh: inconclusive; Sfp inh: inconclusive; PLK1 PBD inh: inconclusive

Results for O=c1c2ccccc2sn1-c1ccc(F)cc1 ?
VDR inhibitor: 16µM; ALOX12 inh: inconclusive; PLK1 PBD inh: 3µM

What do the screens show for `COC(=O)Nc1sc2c(c1C(=O)N1CCOCC1)CCC(C)C2` (centres undefined)?
VDR inhibitor: inconclusive; ALOX12 inh: inactive; Sfp inh: inconclusive; PLK1 PBD inh: 27µM

How did COc1ccc(Oc2ccc(-c3ccn[nH]3)cc2)cc1 do in these assays?
VDR inhibitor: inactive; ALOX12 inh: inactive; Sfp inh: inactive; PLK1 PBD inh: inactive

What do the screens show for `O=[N+]([O-])c1cccc(NNS(=O)(=O)c2ccccc2F)c1`?
VDR inhibitor: inconclusive; ALOX12 inh: inconclusive; Sfp inh: inconclusive; PLK1 PBD inh: 21µM

Results for CC(C)NC(=O)N(C)C[C@H]1Oc2c(NC(=O)Cc3ccccc3)cccc2C(=O)N([C@H](C)CO)C[C@@H]1C ?
VDR inhibitor: inconclusive; ALOX12 inh: inactive; PLK1 PBD inh: 27µM

What do the screens show for `CN1CCC2(C1)CN(Cc1ccccc1)c1ccc(C(=O)Nc3ccn(C)n3)cc12` (centres undefined)?
ALOX12 inh: inactive

How did CCC(=Nc1ccc(N)cc1)C1=C(O)C(C(=O)OC)C(C)(C)CC1=O (centres undefined) do in these assays?
VDR inhibitor: inactive; ALOX12 inh: inactive; Sfp inh: 44.7µM; PLK1 PBD inh: inactive

How did O=C(Nc1ccc2c(c1)OCCO2)C(c1ccccc1F)n1c(=O)c(-c2cc3ccccc3[nH]2)nc2ccccc21 (centres undefined) do in these assays?
ALOX12 inh: inconclusive; PLK1 PBD inh: inactive

What do the screens show for `CC1Cc2ccccc2N1c1ncnc2c1nnn2Cc1ccccc1` (centres undefined)?
VDR inhibitor: inactive; ALOX12 inh: inactive; Sfp inh: 28.2µM; PLK1 PBD inh: inactive

Screening results: PubChem, National Center for Advancing Translational Sciences (NCATS)
